BoNT F protease – BoNT F light chain protease inhibition. Multiplex microsphere protease cleavage assay, flow cytometry. inhibition, % at 10 µM. hit rate 0.22% among 360,000; in the data active = inhibition above about 35%, passing the limit was not always enough; inconclusive = no clear call, values can overlap the other calls; note: plate controls were buffer without enzyme for full effect and enzyme alone for no effect
BoNT-A LC inh2 – blocks Botulinum neurotoxin A light chain protease. multiplex microsphere protease substrate cleavage, flow cytometry. inhibition, % at 10 µM. hit rate 0.17% among 360,000; note: plate controls were buffer without enzyme for full effect and enzyme alone for no effect
Anthrax LF prot – blocks Bacillus anthracis lethal factor protease | inhibition, % at 10 µM | P15917 | hit rate 0.12% among 360,000 | multiplex microsphere protease cleavage assay, LF; note: plate controls were buffer without enzyme for full effect and enzyme alone for no effect
Target sequence (P15917 whole entry, looked up): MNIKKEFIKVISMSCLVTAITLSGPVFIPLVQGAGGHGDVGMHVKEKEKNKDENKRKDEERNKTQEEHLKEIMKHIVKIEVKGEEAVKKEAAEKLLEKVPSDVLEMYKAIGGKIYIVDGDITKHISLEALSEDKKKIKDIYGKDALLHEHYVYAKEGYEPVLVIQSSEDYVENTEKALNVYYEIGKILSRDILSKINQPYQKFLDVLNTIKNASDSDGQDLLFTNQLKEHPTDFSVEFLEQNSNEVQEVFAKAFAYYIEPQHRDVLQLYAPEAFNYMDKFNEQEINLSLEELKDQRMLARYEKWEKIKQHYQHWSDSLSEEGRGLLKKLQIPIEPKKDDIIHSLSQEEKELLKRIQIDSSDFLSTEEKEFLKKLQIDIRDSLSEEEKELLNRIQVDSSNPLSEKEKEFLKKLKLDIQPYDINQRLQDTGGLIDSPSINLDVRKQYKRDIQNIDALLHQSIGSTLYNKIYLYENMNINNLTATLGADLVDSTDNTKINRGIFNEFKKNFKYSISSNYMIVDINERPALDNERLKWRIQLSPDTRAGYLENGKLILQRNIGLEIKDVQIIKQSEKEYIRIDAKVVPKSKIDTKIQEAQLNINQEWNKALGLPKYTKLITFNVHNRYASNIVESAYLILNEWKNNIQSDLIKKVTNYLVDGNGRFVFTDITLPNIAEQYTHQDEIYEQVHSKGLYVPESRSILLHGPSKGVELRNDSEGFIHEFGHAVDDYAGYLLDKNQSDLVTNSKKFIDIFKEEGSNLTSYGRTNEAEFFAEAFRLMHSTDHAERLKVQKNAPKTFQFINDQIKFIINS
Bead autofluor – compound fluorescence in toxin protease inhibitor counterscreen. fluorescence intensity (no concentration beside the values). compound autofluorescence counterscreen, microsphere flow cytometry; active compounds read high. hit rate 3.1% among 360,000; in the data active = fluorescence intensity above about 16000; inconclusive = no clear call, values can overlap the other calls
FBA Mtb inh – inhibitors of M. tuberculosis fructose-bisphosphate aldolase | P9WQA3 | purified M. tuberculosis FBA, fluorescence read-out | inhibition, % at 1 µM | hit rate 2.3% among 360,000; in the data active = inhibition above about 27%;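 note: 0% = vehicle and 100% = reference inhibitor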
GDH-TPI counter – inhibits GDH-TPI coupling enzymes, artifact for Mtb FBA screen. GDH-TPI coupled enzyme counterscreen, NADH absorbance. inhibition, % at 4.8 µM. hit rate 1.2% among 360,000; in the data active = inhibition above about 30%;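 note: 0% = DMSO wells and 100% = wells lacking the enzyme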
The depositor's hits bear a star; ? = inconclusive; . = no result shown; + = active, no number. Shown are actives, neighbours in structure and some others; about 6.6% of the full set was active somewhere. Cut-off read from the data, not from the text of the source, unless noted: active = inhibition above about 30%; inconclusive = no clear call, values can overlap the other calls; inactive = below that.

SMILES	BoNT F protease	BoNT-A LC inh2	Anthrax LF prot	Bead autofluor	FBA Mtb inh	GDH-TPI counter
Cc1ccc(C2CC(=O)c3cnc(N4CCc5ccccc5C4)nc3C2)cc1 (stereo not drawn)	1.9	?	-3.0	19424*	0.0	1.9
CCOCCc1nnc(NC(=O)C(CC)c2ccccc2)s1 (stereo not drawn)	-4.6	-0.5	-0.1	16622*	-1.3	8.1
CC(/C=C1\SC(=S)N(CCC(=O)Nc2ccc(O)cc2)C1=O)=C\c1ccccc1	1.8	3.2	-0.4	5673	-3.3	0.0
CCOC(=O)c1cccnc1SCc1cc(=O)n2ccccc2n1	-2.1	0.8	0.9	7574	2.0	21.2
CCn1c(=O)c2cc(C(=O)NCCC(C)C)sc2c2ccccc21	?	-1.7	1.2	3865	8.1	6.3
O=C(CSc1n[nH]c(-c2ccco2)n1)N1c2ccccc2Sc2ccccc21	2.3	1.6	-2.9	22111*	-1.1	5.3
COc1ccc(-c2nn(-c3ccccc3)cc2/C=N/NC(=O)c2cccc(S(=O)(=O)Nc3ccccc3Cl)c2)cc1	-2.0	-0.3	0.0	2554	0.8	31.8*
CCOC(=O)c1ccc(Nc2nc(C(=O)OCC)nc3ccccc23)cc1	-6.8	-0.4	-5.5	3318	0.7	35.0*
O=C1c2ccccc2C(c2nnnn2Cc2ccccc2)N1C1CC1 (stereo not drawn)	-14.9	-0.3	7.0	6992	.	.
N#CC1=C(c2ccccc2)/C(=C/c2ccccc2)OC1=O	0.8	0.2	1.7	2309	7.2	23.0
CCCCNc1nnc(SCC(=O)c2c(N)n(C3CC3)c(=O)[nH]c2=O)s1	5.6	0.1	2.8	4237	-1.5	13.7
N=c1c(C(=O)NCC2CCCO2)cc2c(=O)n3ccccc3nc2n1Cc1ccc(Cl)cc1 (stereo not drawn)	.	.	.	.	+	0.0
CCOC(=O)CSc1n[nH]c(-c2ccco2)n1	-1.1	-0.3	-4.5	5814	-0.1	-6.9
CCCC(=O)Nc1ccc(S(=O)(=O)Nc2cc(OC)nc(OC)n2)cc1	?	-3.2	-15.1	4283	-0.2	0.8
COc1ccccc1C(=O)NC(=O)CSc1nnnn1C	8.2	1.4	6.0	4632	2.1	-2.2
COc1cc(/C=N/NC(N)=S)ccc1OCC(=O)Nc1ccc(C)cc1	6.2	0.5	-0.7	3363	1.8	39.8*
COC(=O)c1cnn(C(=O)c2ccccc2Br)c1N	-3.6	-0.7	-3.5	22952*	5.2	5.5
C/C(Cc1ccccc1)=N\NC(=O)CNC(=O)c1ccc(Cl)cc1Cl	36.4*	5.8	?	3625	1.8	-13.0
CC[C@H](C)[C@H]1CNC(=S)N1CC1CCN(CCC(C)C)CC1	-5.7	0.1	-4.9	3660	-1.0	-6.2
Cc1ccc(Cl)c(NC(=O)COC(=O)c2nn(-c3ccccc3)cc2O)c1Cl	-1.0	-0.3	-5.9	3483	18.8	3.4
Nc1c(C(=O)NCc2ccccc2)c2nc3ccccc3nc2n1-c1ccc2c(c1)OCO2	4.3	7.5	2.1	10578	-0.5	-4.1
COc1ccc(CCNc2oc(-c3ccc(OC)c(OC)c3)nc2P(=O)(OC)OC)cc1OC	2.4	-0.5	1.6	2191	165.3*	18.7
CCCN(C)C[C@H]1OCc2cnnn2CCCC(=O)N([C@H](C)CO)C[C@@H]1C	1.2	-0.2	1.7	4140	0.8	.
COc1ccc(C(=O)COC(=O)c2sccc2C)cc1OC	.	.	.	.	-0.5	5.7
O=C(Cn1c(=S)[nH]c2ccccc2c1=O)N1CCC2(CC1)OCCO2	-7.2	-4.3	-3.6	24695*	-0.4	1.3
COCCN1C(=O)CCC1(C)C(=O)NC1CCCC1 (stereo not drawn)	6.6	0.4	-0.6	5809	1.7	.
Cc1ccc(Cn2c(CN(C)Cc3ccccc3)nc3c2c(=O)n(C)c(=O)n3C)cc1	-8.7	-0.6	-4.5	5955	0.4	0.9

Screening results (PubChem BioAssay)
